Shown are actives, neighbours in structure and some others; about 1.6% of the full set was active somewhere.
KCNQ2 inh = KCNQ2 (rat) channel inhibition | O88943 | B-score at 10 µM | 310,000 compounds, 1.1% hits | CHO-K1 KCNQ2, FluxOR thallium flux, 20 min; active compounds read low | AID 2156;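 active = fluorescence ratio B-score at most minus 3 library SDs, with starting brightness B-score within 2 library SDs, cut at about -5.5 in these data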
KCNQ2 pot = KCNQ2 (rat) channel potentiation; CHO-K1 KCNQ2, FluxOR thallium flux fluorescence; active compounds read high; 310,000 compounds, 0.54% hits; B-score at 10 µM; O88943; AID 2239;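 active = fluorescence ratio B-score at least 3 SD of library B-scores, with initial fluorescence B-score within 3 of them, cut at about 5.3 in these data; same plate scores as AID 2156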;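 note: B-score of peak minus minimum over baseline fluorescence ratio after K+ and Tl+ stimulus; positive B-score means potentiation of KCNQ2 with more thallium influx and brighter signal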
KCNQ2 block conf = confirmation of rat KCNQ2 potassium channel inhibitors. AID 493025. activity change, negative = inhibition, % at 10 µM. shares compounds with KCNQ2 inh. 1,000 compounds, 57% hits. KCNQ2-expressing cells, thallium flux, inhibition; active compounds read low;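 note: 0% = vehicle wells and values are ratio percent relative to vehicle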
KCNQ1 spec = human KCNQ1 activity in KCNQ2 inhibitor specificity screen | shares compounds with KCNQ2 inh | KCNQ1-expressing cells, FluxOR thallium flux fluorescence; active compounds read low | activity change, negative = inhibition, % at 10 µM | 1,000 compounds, 15% hits;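 active = activity change at least 3 SD of negative controls below their mean in both duplicate wells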;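 note: CHO cells stably transfected with KCNQ1 and depolarized by potassium stimulus; peak minus minimum fluorescence over baseline after thallium addition; 0% = vehicle negative control and -100% = blank without thallium stimulus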
CHO parental ctr = activity in parental CHO cells lacking KCNQ2; 1,000 compounds, 14% hits; AID 493029; thallium flux counter-screen; active compounds read low; shares compounds with KCNQ2 inh; activity change, % at 10 µM;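 note: 0% = vehicle negative controls with stimulus buffer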
KCNQ2 patch conf = blocks rat KCNQ2 current in automated patch clamp; calls only at 10 µM; KCNQ2-expressing cells; AID 588531; 550 compounds, 49% hits; shares compounds with KCNQ2 inh
An asterisk follows results filed as active; i = inactive; nt = no result shown; + = active, no number. Unless noted, the rule behind the calls is not given here.

SMILES	KCNQ2 inh	KCNQ2 pot	KCNQ2 block conf	KCNQ1 spec	CHO parental ctr	others
O=C(N[C@H](CO)Cc1ccccc1)c1ccco1	i	0.29	nt	nt	nt
CCC1=C(OC(=O)N(CC)CC)N2C(=O)OC(=NCC(=O)OC)[C@]2(Cc2ccccc2)[C@H]2C1=CC[C@H]1C(=O)NC(=O)[C@H]12	i	nt	nt	nt	nt
O=C(Nc1ccccc1)C(=O)c1c[nH]c2ccccc12	i	nt	nt	nt	nt
CCN(CC)CCSc1nnc2c3ccccc3n(CCc3ccccc3)c2n1	i	nt	nt	nt	nt
CC1(C)C(C=C(Cl)Cl)C1C(=O)N/N=C/c1ccccc1F (configuration not stated)	-9.9*	-9.9	-28%*	i	i	KCNQ2 patch conf=+
CC(=O)Nc1ccc(NC(=O)C(C)c2cccc(C(=O)c3ccccc3)c2)cc1 (configuration not stated)	i	0.37	nt	nt	nt
CC(C)[C@H](NC(=O)OCc1ccccc1)C(=O)OCC(=O)NCCc1ccccc1	-7.1*	-7.1	i	i	i
O=C(NNC(=O)c1csc(N2CCOCC2)n1)c1ccc(Cl)nc1	i	nt	nt	nt	nt
O=C1C(Cl)=C(Nc2ccccc2)C(=O)c2ccccc21	i	nt	nt	nt	nt
Cc1sc(NC(=O)c2ccco2)c(C(c2cccnc2)N2CCN(CCO)CC2)c1C (configuration not stated)	i	1.1	nt	nt	nt
COc1ccc(/C=N/NC(=O)c2ccccc2OCc2ccccc2)c(OC)c1	-6.8*	-6.8	nt	nt	nt
Cn1c(-c2ccc3c(c2)OCO3)cnc1NCc1cccc(Cl)c1	-9*	-9	i	i	i
CC(C)C(NC(=O)c1ccc(Cl)cc1)C(=O)NCC1CCCO1 (configuration not stated)	i	1.4	nt	nt	nt
N#CCC(=O)Nc1ccc(C(=O)NCC(c2ccco2)N2CCCCC2)cc1 (configuration not stated)	i	0.4	nt	nt	nt
C=C1CCN([C@@H](Cc2ccccc2)C(=O)NCc2ccccc2)S(=O)(=O)c2ccccc21	i	nt	nt	nt	nt
Cc1c(C)n(C(=O)CN2CCN(c3ccccc3)CC2)c2ccccc12	-7.8*	-7.8	i	i	i
Cc1[nH]n(-c2ccccc2)c(=O)c1N=Nc1ccccc1O	i	1.5	nt	nt	nt
Cc1c(NS(=O)(=O)c2ccc(N)cc2)c(=O)n(-c2ccccc2)n1C	i	2	nt	nt	nt
CN1/C(=C\C(=O)c2cncc(Br)c2)C(C)(C)c2ccccc21	-8*	-8	-40%*	-43%*	-37%*	KCNQ2 patch conf=i
COc1ccc(SCC(=O)c2cc(C)c(OC(=S)N(C)C)c(C)c2)cc1	i	nt	nt	nt	nt
Cc1ccccc1OCC(=O)Nc1ccc(S(=O)(=O)N2CCCC2)cc1	i	nt	nt	nt	nt
CCOC(=O)C1(Cc2ccc(OC)cc2)CCN(C(=O)[C@@H]2CCCN2C(C)=O)CC1	i	1.4	nt	nt	nt
CCOc1ccc(CCNC(=O)Cn2ncn3nc(-c4ccc(OC)cc4)cc3c2=O)cc1OCC	i	nt	nt	nt	nt
COc1ccc(-c2nc3ccccn3c2NCc2ccc3c(c2)OCO3)cc1	-8.4*	-8.4	i	i	i
CCC(C)Sc1cccc(-c2nc3cc(C)ccn3c2NCc2ccccc2)c1 (configuration not stated)	-6.7*	-6.7	i	i	i
SMILES	KCNQ2 inh	KCNQ2 pot	KCNQ2 block conf	KCNQ1 spec	CHO parental ctr	others
Cc1ccc(Sc2c(C)nn(C(=O)c3cccc(S(=O)(=O)N4CCOCC4)c3)c2C)cc1	-9*	-9	-33%*	i	i	KCNQ2 patch conf=i
CCC(C)Sc1cccc(-c2nc3ccc(Cl)cn3c2NCc2ccccc2)c1 (configuration not stated)	-7.3*	-7.3	-33%*	-38%*	-25%*	KCNQ2 patch conf=+
Cc1cccc(N2CCN(C(=O)C34CC5CC(CC(C5)C3)C4)CC2)c1C	-7.3*	-7.3	-20%*	i	i	KCNQ2 patch conf=i
CC1CCC(C(C)C)C(OC(=O)Cn2c(-c3ccc(Cl)cc3)[n+](C)c3ccccc32)C1 (configuration not stated)	-6.7*	-6.7	-46%*	-46%*	-48%*	KCNQ2 patch conf=+
CN(C(=O)COn1nnc2ccc(S(=O)(=O)N3CCOCC3)cc21)c1ccccc1	i	0.23	nt	nt	nt
O=C(Cc1ccc(Cl)cc1Cl)NC1CCCCCC1	i	3	nt	nt	nt
